Screen size: about 310,000 compounds; about 11,000 (3.5%) were called active. Entries that show only a call come without a potency. Another 8% or so got no clear call; they are omitted. This excerpt belongs to a sample that is enriched for actives. Values without a mark were called inactive. Calls follow the shape of the dose curve; as a rule, active = well fitted inhibition curve with a large enough effect; inconclusive = small, poorly fitted or top-dose-only effect, or effect the other way; inactive = flat fitted curve, though single readings scatter.
assay: VP16 counterscreen qHTS for inhibitors of ROR gamma transcriptional activity; settings: Drosophila S2 Gal4-VP16 UAS-luciferase, luminescence, 20 h; series mostly up to 53.6 µM;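 also: Gal4-VP16 expression switched on by copper sulfate through the metallothionein promoter; nearly all actives have a fitted effect of over 50% in size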
Excerpt: NIH Molecular Libraries Probe Production Network [MLPCN]
NIH Chemical Genomics Center [NCGC]
Assay Provider: Dan Littman, New York University
The retinoic acid-related orphan receptor (ROR) gamma is a transcription factor that has a central role in the differentiation of Th17 cells, a subset of T helper cells that secrete the inflammatory cytokines IL-17, IL-17F, and IL-22. Th17 cells have been implicated in graft versus host disease, autoimmune disease and asthma. ROR gamma is induced in naive T helper cells in the presence of TGF-beta combined with IL-6, IL-21, or IL-23, and thereafter directs the expression of the Th17 lineage cytokines. To identify nonspecific inhibitors, a Drosophila Schneider cell line was stably transfected with two vectors: a gene expressing a fusion of the Gal4 DNA binding domain and VP16 transactivation domain under the control of the metallothionine promoter and a Photinus luciferase reporter regulated by the Gal4 binding site enhancer, UAS. […] Small molecule inhibitors that inhibit components common to the RORgt and VP16 assays, such as the Gal4 DNA binding domain or the UAS luciferase reporter, will be active in both assays and thus scored as nonspecific.
For screening, 600 cells in 4 uL/well were dispensed into white solid 1536-well plates (Grenier) using a solenoid-based dispenser. Following transfer of 23 nL compound or DMSO vehicle by a pin tool, the plates were incubated 1 hr at ambient temperature, and 1 uL/well copper sulfate (700 uM final concentration) was added. The plates were centrifuged 15 s at 1000 RPM and incubated 20 hr at ambient temperature. After addition of 1.5 uL Photinus luciferase detection reagent, the plates were incubated 10 min at ambient temperature and then read by a ViewLux (Perkin Elmer) to detect luminescence.
Potency is read from the fitted curve at half-maximal effect.

Row | SMILES | Potency | activity, negative = inhibition
1 | COc1cc(/C=C/C2=CC(C)(C)NC(=S)N2)cc(OC)c1OC | 12.6 µM (active) | 
2 | O=c1[nH][nH]c(=O)c2cc(N3CCCC3)ccc12 | inactive | 
3 | COc1ccc(CNS(=O)(=O)c2cc(-c3cc(C)no3)ccc2C(C)C)cc1 | inactive | 
4 | COc1ccccc1Oc1ccc(S(=O)(=O)Nc2cccnc2)cc1 | 17.8 µM (active) | 
5 | COc1cc(C(=O)NC2CCN(Cc3ccccc3)CC2)cc(Cl)c1OC(C)C | inactive | 
6 | CC(C)(C)n1nnnc1C(c1ccc(F)cc1)N1CCN(Cc2ccc3c(c2)OCO3)CC1 (centres undefined) | inactive | 
7 | CCNC(=O)N1c2ccccc2Sc2ccccc21 |  | -17% [at 10 µM]
8 | O=[N+]([O-])c1ccc(N(CCO)Cc2ccccc2)c([N+](=O)[O-])c1 | inactive | 
9 | Cc1ccc(C(=O)Nc2nnc(-c3cccs3)s2)cc1C | inactive | 
10 | O=C(C[C@H]1C(=O)N(c2ccc(F)c(F)c2)C[C@@H]1Cc1ccccc1)Nc1ccccc1 | inactive | 
11 | Nc1nc(CC(=O)CSc2ccc(Cl)cc2)nc(Nc2ccc(F)cc2)n1 | 12.6 µM (active) | 
12 | COc1ccc(OC)c(CCNC(=O)CCn2ccc3cc(S(=O)(=O)N4CCCC4)ccc32)c1 | inactive | 
13 | COC(=O)c1c(NC(=O)C2CC(C)=C(C)CC2C(=O)O)sc2c1CCCCC2 (centres undefined) | inactive | 
14 | COc1cc(S(=O)(=O)Nc2ncn[nH]2)ccc1Cl | inactive | 
15 | COc1ccccc1/C=C/C(=O)NC1CC2CCC1C2 (centres undefined) | inactive | 
16 | COc1cccc(CN(C)C(=O)CC23CC4CC(CC(C4)C2)C3)c1OC | inactive | 
17 | CC(C)CC(O)C1CCN(C(=O)CCc2nnc(-c3ccc4c(c3)OCO4)o2)CC1 (centres undefined) | inactive | 
18 | COC(C(=O)Nc1ccc(C(C)=O)cc1)c1ccccc1 (centres undefined) | inactive | 
19 | Cc1cccc(C(=O)Nc2ccccc2N2CCN(c3ccc(F)cc3)CC2)c1 | inactive | 
20 | COc1ccc(/C=N/OCc2ccccc2C#N)c(OC)c1 | inactive | 
21 | COc1ccc(/C=N/NC(=O)C2CC2)c(OC)c1OC | inactive | 
22 | COc1cc(C(=O)NCc2nnc(SCC(=O)Nc3nc4ccc(C)cc4s3)o2)cc(OC)c1OC | 3.16 µM (active) | 
23 | CCOC(=O)c1cc(C(=O)Nc2ccc(S(=O)(=O)Nc3ccc(OC)cc3)cc2)nn1C | inactive | 
24 | O=C(NCCc1c[nH]c2ccccc12)C1CCN(Cc2ccc(Br)cc2)CC1 | inactive | 
25 | COc1ccc2oc(C(=O)NCC(Cc3ccccc3)N(C)C)c(C)c2c1 (centres undefined) | inactive | 
26 | O=C(N/N=C/c1c[nH]c2ccccc12)c1ccccc1O | 6.31 µM (active) | 

Row | SMILES | Potency | activity, negative = inhibition
27 | CCOc1ccc(NC(=O)C(C)N2C(=O)c3ccccc3C2=O)cc1 (centres undefined) | inactive | 
28 | Cc1ccc(S(=O)(=O)N2CCN=C2SCc2c(F)cccc2Cl)cc1 | inactive | 
29 | COc1cccc(CNc2nc(C(F)(F)F)nc3ccccc23)c1 | inactive | 
30 | CN(C(=O)c1ccccc1)c1nccnc1C#N | inactive | 
31 | Cn1nccc1/C=N\NC(=O)c1ccc(Cl)cc1 | inactive | 
32 | Cc1nc2ccccc2c(=O)n1NC(=O)c1ccccc1 | inactive | 
33 | O=C(/C=C/c1ccc(Cl)cc1)N1CCN(c2ccccc2[N+](=O)[O-])CC1 | inactive | 
34 | CCn1c(/C=C/c2ccc([N+](=O)[O-])o2)nc2ccccc2c1=O | 11.2 µM (active) | 
35 | COc1cccc(-n2c(=S)[nH]c3c(oc4ccccc43)c2=O)c1 | 11.2 µM (active) | 
36 | O=C(Nc1cc(N2CCOCC2)ncn1)NC1(C(F)(F)F)Oc2ccc(Cl)cc2O1 (centres undefined) | 15.8 µM (active) | 
37 | COCCN1C(=O)C(=O)/C(=C(/O)c2ccc(S(=O)(=O)N3CCOCC3)cc2)C1c1ccc(O)c(OC)c1 (centres undefined) | inactive | 
38 | CCCCNc1nc2c(c(=O)n(C)c(=O)n2C)n1Cc1cccc(OC)c1 | 4.47 µM (active) | 
39 | CCCCN=C1N/C(=C\c2ccco2)C(=O)N1c1ccccc1 | inactive | 
40 | CC(C)c1c(C(=O)N/N=C/c2ccc(-c3ccccc3)cc2)nnn1-c1nonc1N | inactive | 
41 | COc1ccc(NC(=O)CCCN2C(=O)C(c3ccccc3)Oc3cccnc32)cc1 (centres undefined) | inactive | 
42 | CC(=O)Nc1cccc([N+](=O)[O-])c1 | inactive | 
43 | COC(=O)c1cc(S(=O)(=O)NCC2CCN(Cc3ccc(Cl)cc3)CC2)cn1C | inactive | 
44 | CCN(CC(=O)Nc1ccc(C)c(S(=O)(=O)N(C)C)c1)Cc1ccccc1 | inactive | 
45 | COc1cc(CN2CCCC(C(=O)c3ccc(SC)cc3)C2)cc(Cl)c1O (centres undefined) | inactive | 
46 | CCc1ccc(CNC(=O)C2CCCN(c3nc4ccccc4o3)C2)cc1 (centres undefined) | inactive | 
47 | O=C(Nc1ccccc1)N1CCN(Cc2ccccc2)CC1 | inactive | 
48 | COc1ccc(CCNC(=O)c2c(C)nn(-c3ccccc3)c2Cl)cc1 | inactive | 
49 | CCOc1ccc2c(c1)C(c1ccc(C)cc1)=NNC(c1ccc(C)cc1)=N2 | 15.8 µM (active) | 
50 | CCOCC(=O)Nc1sc2c(c1C(=O)OCC)CCCC2 | inactive | 
51 | CCn1c(=O)cc(O)c2ccccc21 | inactive | 
52 | Cc1cccc(NC(=S)N2CCC(O)CC2)c1C | inactive | 

Row | SMILES | Potency | activity, negative = inhibition
53 | O=C1/C(=C\c2cccnc2)CN(Cc2ccccc2)C/C1=C\c1cccnc1 | 2 µM (active) | 
54 | C/C(=N\NC(=O)C(N)=O)c1ccc2c(c1)OCCO2 | inactive | 
55 | Cc1cccc(NC(=O)C2CCCN(C(=O)Nc3ccc(F)cc3)C2)c1C (centres undefined) | inactive | 
56 | CN(C(=O)COC(=O)c1nc(Cl)ccc1Cl)C1CCS(=O)(=O)C1 (centres undefined) | inactive | 
57 | Cc1ccccc1NCC(=O)N/N=C\c1ccc([N+](=O)[O-])s1 | inactive | 
58 | Cc1nc2ccccc2cc1OCc1ccc(F)cc1 | 6.31 µM (active) | 
59 | Cc1ccc(OCCOc2cccc(/C=N/NC(N)=O)c2)cc1 | inactive | 
60 | CCN(CC(=O)NCCCN1CCOCC1)S(=O)(=O)c1cc(Cl)ccc1Cl | inactive | 
61 | CCC(C(=O)NC1CCCCC1)N(C(=O)c1snc(C(N)=O)c1N)c1ccc(OC)cc1OC (centres undefined) | inactive | 
62 | O=C(NCCNc1ccccc1[N+](=O)[O-])c1ccccc1F | inactive | 
63 | Cc1ccccc1NC(=O)Nc1ccccc1N1CCCCC1 | inactive | 
64 | Cc1c(C(C)(C)O)[nH]c2ccc(C#N)cc12 | inactive | 
65 | CN(Cc1ccccc1Cl)C(=O)C1CCC(=O)N(CCc2cccc(F)c2)C1 (centres undefined) | inactive | 
66 | COc1cc(/C=N/NC(=O)c2cccnc2)ccc1OC(=O)c1cccc(Br)c1 | inactive | 
67 | CC(=O)Nc1ccc(S(=O)(=O)N2CCC(C(=O)NC3CC3)CC2)cc1 | inactive | 
68 | CSc1ccccc1NC(=O)c1ccc2c(c1)CCN2S(C)(=O)=O | inactive | 
69 | COc1ccc(/C=C(\C#N)c2c[nH]c3ccccc23)cc1 | inactive | 
70 | CC(=O)C1(C)N(O)C(C)(C)C(c2cccs2)=[N+]1[O-] (centres undefined) | 10 µM (active) | 
71 | Cc1ccccc1-c1n[nH]c(=S)n1C | 7.94 µM (active) | 
72 | CCC(C)(C)NC(=O)C(c1ccc(O)cc1)N(Cc1ccco1)C(=O)CCC(=O)Nc1ccccn1 (centres undefined) | inactive | 
73 | CCN(CC)CCCNC(=O)COc1ccc2oc3c(c2c1)CCCC3 | inactive | 
74 | Cc1cccn2c(=O)c3cc(C(=O)NCCN4CCOCC4)c(=N)n(Cc4cccnc4)c3nc12 | inactive | 
75 | Cc1ccc(C)c(-n2c(SCC(=O)O)nc3sc4c(c3c2=O)CCCC4)c1 | inactive | 
76 | CC(=O)N/C(=N/c1nc(C)cc(C)n1)Nc1ccc(F)cc1F | inactive | 
77 | O=C(NCc1ccccc1)c1onc(CSc2nc3ccccc3[nH]2)c1C(=O)NCc1ccccc1 | inactive | 
78 | Cc1ccc(C2CCN(C(=S)Nc3cccc(Cl)c3)C2)cc1 (centres undefined) | 12.6 µM (active) | 

Row | SMILES | Potency | activity, negative = inhibition
79 | Cc1cc(/C=N/NC(N)=O)c(C)n1C1CCCCC1 | inactive | 
80 | CCOc1cc(-c2noc(CCCC(=O)NC3CCCCC3)n2)ccc1OC | inactive | 
81 | COc1ccc(/C=N/Nc2ncnc3sc4c(c23)CCCC4)cc1O | 4.47 µM (active) | 
82 | Cc1ccc(S(=O)(=O)NC2CCCCCC2)cc1C(N)=O | inactive | 
83 | O=C(COC(=O)c1ccc(F)cc1)Nc1nc2ccc([N+](=O)[O-])cc2s1 | inactive | 
84 | O=C(N/N=C/c1cccc2cccnc12)[C@H]1C[C@@H]1c1ccccc1 | 8.91 µM (active) | 
85 | CC(=O)c1c(C)[nH]c(=S)c(C#N)c1-c1ccc(F)cc1 | inactive | 
86 | COc1ccc(C(=O)CSc2nc(C)cc(C)n2)cc1[N+](=O)[O-] | inactive | 
87 | COc1ccc(-c2nn(-c3ccccc3)cc2C(=O)Nc2nc(CC(C)=O)ns2)cc1 | 12.6 µM (active) | 
88 | O=c1c2ccccc2nc2n1C(CSCc1cccc(C(F)(F)F)c1)CS2 (centres undefined) | 7.94 µM (active) | 
89 | N#C[C@]1(S(=O)(=O)c2ccccc2)C[C@@H]2ON=C(c3cccc(Br)c3)[C@@H]2C1 | 11.2 µM (active) | 
90 | CCCCn1c(N)c(N(CC)C(=O)c2ccccc2C(F)(F)F)c(=O)[nH]c1=O | inactive | 
91 | Cc1ccc2cccc(OCCCOc3ccccc3CO)c2n1 | inactive | 
92 | CN(C)CCSc1nc(N)c2c3c(sc2n1)COC(C)(C)C3 | inactive | 
93 | COc1ccc(N2CCN(S(=O)(=O)CCNC(=O)C34CC5CC(CC(C5)C3)C4)CC2)cc1 | inactive | 
94 | COc1cc(C(=O)N2CCN(C3CCC(C)CC3)CC2)cc(OC)c1OC (centres undefined) | inactive | 
95 | O=C(/C=C/c1ccc(Cl)cc1)NCCCn1ccnc1 | inactive | 
96 | COC(=O)c1ccc(CSc2ccccc2C)o1 | inactive | 
97 | COc1ccc(S(=O)(=O)N2CCSCC2)cc1 | inactive | 
98 | CC1CCN(C(=O)/C(=C\c2ccccc2)NC(=O)c2ccccc2)CC1 | inactive | 
99 | O=C(NNC(=S)NCc1ccccc1)c1ccc(OC(F)F)cc1 | inactive | 
100 | O=C1OC2(CCCCC2)CC2=C1C1O[C@](c3ccsc3)(Cc3ccccc31)O2 |  | -4.71% [at 10 µM]
101 | COc1ccc(C2CC(c3ccc([N+](=O)[O-])cc3)=NN2C(C)=O)cc1 (centres undefined) | inactive | 
102 | CCc1ccc(Oc2coc3cc(O)ccc3c2=O)cc1 | inactive | 
103 | CCC(=O)Nc1ccc2nn(-c3ccc(F)cc3)nc2c1 | inactive | 
104 | COc1cc2[nH]c(=S)n(Cc3ccc(C)o3)c(=O)c2cc1OC | 10 µM (active) | 
